Screens as filed in PubChem BioAssay.
In the library only some 11% were active in any assay of this set; here they are far more common.
AMA1-RON2 inh = AMA1-RON2 (P. falciparum) interaction inhibition. AlphaScreen AMA1-biotinylated RON2 peptide binding. Potency, µM (highest dose often 58.2 µM), inactives show top-dose activity change, negative = inhibition, usual class: inhibitors. hit rate 0.2% among 360,000;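 also: 0% = vehicle wells and -100% = peptide control; nearly all actives have a fitted effect of over 45% in size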
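AMA1 (3D7) with his tag at 25 nM final met compounds first, then biotinylated RON2 peptide at 25 nM; detection used donor plus acceptor beads, 10 µg/mL apiece, read by AlphaScreen after 30 min at room temperature.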
HCV inh = inhibitors of hepatitis C virus infection. Huh7.5.1 HCVcc-Cre infection, luciferase reporter, 44 h. Potency, µM (series often up to 41.8 µM), for the others: at the highest dose activity change, negative = inhibition, most hits filed as inhibitors. hit rate 3.4% among 340,000
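Antiviral activity was scored by luciferase reporter output from cells infected with HCVcc-Cre (~0.5 moi) in presence of compound, 44 h infection period, cells seeded 1,000/well 4 h prior.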
AmpC detergent = inhibitors of E. coli AmpC beta-lactamase with detergent; P00811; AmpC hydrolysis of nitrocefin, absorbance 480 nm, 0.01% Triton; Potency, µM (highest dose often 114 µM), inactives show top-dose activity change, negative = inhibition, most hits filed as inhibitors; hit rate 0.041% among 370,000; AID 485294;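 also: 0% = no-compound wells and -100% = no-enzyme wells; nearly all actives have a fitted effect of over 25% in size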
Target sequence (P00811 whole entry, looked up): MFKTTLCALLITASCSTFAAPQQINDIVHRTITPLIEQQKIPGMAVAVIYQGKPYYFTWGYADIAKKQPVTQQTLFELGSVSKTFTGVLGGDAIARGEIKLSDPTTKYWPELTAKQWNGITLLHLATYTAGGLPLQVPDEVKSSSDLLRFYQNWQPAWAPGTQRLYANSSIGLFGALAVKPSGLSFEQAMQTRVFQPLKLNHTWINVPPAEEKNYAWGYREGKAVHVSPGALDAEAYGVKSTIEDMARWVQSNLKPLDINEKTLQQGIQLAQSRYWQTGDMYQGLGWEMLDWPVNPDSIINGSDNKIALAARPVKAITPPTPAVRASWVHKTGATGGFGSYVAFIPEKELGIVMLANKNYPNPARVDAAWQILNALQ
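20 mM phosphate pH 7.0 + 0.01% (detergent screen) or 0.0001% Triton X-100; 5.3 nM AmpC reagent; cpd preinc 15 min RT; nitrocefin (800 uM stock) to start; A480 q20 s × 4 min; Activity was normalised to no-enzyme and no-compound control wells.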
AmpC no deterg = inhibitors of E. coli AmpC beta-lactamase without detergent; P00811; AmpC nitrocefin hydrolysis, absorbance 480 nm, 0.0001% Triton; Potency, µM (highest dose often 57.1 µM), without a hit: at the top dose activity change, negative = inhibition, most hits filed as inhibitors; hit rate 0.52% among 330,000;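 also: plate controls were no compound for no effect and no enzyme for full effect; nearly all actives have a fitted effect of over 20% in size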
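AmpC (5.3 nM in the dispensed reagent) in 20 mM phosphate pH 7.0 with 0.01% (detergent screen) or 0.0001% Triton X-100 was preincubated with compounds for 15 min at room temperature. Nitrocefin was then added from an 800 uM solution, and hydrolysis was followed at 480 nm.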
Pf growth 96h = P. falciparum growth inhibition at 96 hours; P. falciparum luciferase reporter growth, 96 h; Potency, µM (titrated, usually from 28.7 µM), inactives show at the top dose activity change, negative = inhibition, usual class: inhibitors; hit rate 6.9% among 320,000
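Compounds incubated with erythrocytes infected by luciferase-expressing P. falciparum (2% hematocrit, 0.05% parasitemia final) for 96 hours, 37 C in 5% CO2. Growth inhibition scored as decreased luciferase luminescence.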
Pf growth 48h = P. falciparum growth inhibition at 48 hours (one generation). P. falciparum luciferase growth in erythrocytes, 48 h. Potency, µM (doses to about 28.7 µM), inactives show at the top dose activity change, negative = inhibition, usual class: inhibitors. hit rate 5.9% among 310,000. AID 504832
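First compound was added to culture medium, then infected red cells at 0.1% parasitemia and 2% hematocrit (final). After incubation at 37 C under 5% CO2, luciferase detection reagent was dispensed and light output recorded.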
An asterisk follows results filed as active; ? = inconclusive; nt = no result given; [ ] = another dose, or the depositor's remark. Calls follow the shape of the dose curve; as a rule, active = well fitted curve in the direction sought with a large enough effect; inconclusive = small, poorly fitted or top-dose-only effect, or another doubt; inactive = no such curve, though single readings can be large; an effect the other way counts as inactive or inconclusive. Unless noted, % is scaled to controls: 0 for no effect and ±100 for the full control effect; potency is read from the fitted curve at half-maximal effect.

SMILES	AMA1-RON2 inh	HCV inh	AmpC detergent	AmpC no deterg	Pf growth 96h	Pf growth 48h
CC(C(=O)N1CCc2ccccc21)N1CCc2ccccc2C1 (stereo not drawn)	-11.1%	-25.6%	-3.8%	-9.9%	9.28µM*	?
Cc1ccc(-c2nnc(SCC(=O)N/N=C/c3c(C)nn(-c4ccccc4)c3C)n2-c2ccccc2)cc1	0.6%	11.2µM*	-18.2%	-28.7%	3.8%	6.0%
O=c1[nH]c(C2CCCN(S(=O)(=O)Cc3ccccc3)C2)nc2c1nnn2Cc1cccc(Cl)c1 (stereo not drawn)	-4.1%	13.0%	-1.1%	-6.2%	9.7%	11.7µM*
Cc1ccccc1Sc1ncnc2onc(C)c12	41.5%	?	-0.4%	-2.1%	8.28µM*	nt
Cc1nn(-c2ccccc2)c(C)c1C(=O)OCC(=O)NC(=O)NC1CCCC1	-5.2%	8.91µM*	-0.7%	-0.4%	33.2%	-28.6%
Cc1ccc(S(=O)(=O)N2CCCCC2)cc1NC(=O)CN1CCCC1c1cccs1 (stereo not drawn)	1.5%	nt	nt	nt	nt	nt
O=C(NC1CCCC1)c1ccc2c(=O)n(Cc3ccccc3)c(SCc3cccc([N+](=O)[O-])c3)nc2c1	nt	nt	-0.3%	nt	nt	nt
COc1n[nH]c(C(=O)Nc2cc(Cl)ccc2Cl)c1[N+](=O)[O-]	69.1%	0.8%	-6.8%	-27.8%	4.65µM*	?
COc1cc2nc(N3CCN(C(=O)C4CCCO4)CC3)nc(N)c2cc1OC (stereo not drawn)	8.9%	-15.7%[8.37 µM]	?	-34.3%	-11.8%	?
CCOC(=O)N1CCC(Nc2c(Nc3cccc(CC)c3)c(=O)c2=O)CC1	-13.3%	?	-13.9%	-21.1%	?	10.4µM*
O=C(NCC(c1ccc(F)cc1)N1CCOCC1)c1nn(-c2ccccc2)c(=O)c2ccccc12 (stereo not drawn)	0.0%	?	9.6%	10.5%	?	9.28µM*
COc1ccc(/C=C(\C#N)c2nc(-c3cc4c(ccc5ccccc54)oc3=O)cs2)cc1O	nt	nt	20.0%	nt	nt	nt
Brc1ccc(-c2csc(/N=C/N3CCOCC3)n2)cc1	-11.2%	?	0.9%	55.8%	66.3%	75.4%
COc1ccc(OC)c(S(=O)(=O)N2CCN(c3ccccn3)CC2)c1	5.9%	-0.3%	2.2%	23.1%	-24.3%	-3.0%
FC(F)(F)c1cccc(NC(=S)Nc2ccc(Cl)c(Cl)c2)c1	16.6%	0.3%	-0.2%	-55.7%	8.28µM*	-0.2%
O=C(CCCN1C(=O)/C(=C/c2cccc(Br)c2)SC1=S)NCCCN1CCOCC1	5.2%	-14.4%	0.6%	220.9%	3.29µM*	?
O=C(CN1CCN(C(=O)c2ccco2)CC1)Nc1ccccc1-c1ccccc1	-5.0%	-16.7%	-8.7%	80.8%	-104.5%	?
O=c1c2c([nH]c3ccc(Br)cc13)CCCC2	-6.5%	-24.1%	?	-16.4%	0.0%	0.329µM*
COc1ccc(N(CC(=O)N2CCCCCC2)S(C)(=O)=O)cc1Cl	-3.2%	3.2%	-11.7%	21.0%	-29.0%	?
Cc1cccc(OCCCC(=O)NNC(=O)c2ccccn2)c1	78.0%	?	-0.9%	-3.4%	1.65µM*	2.33µM*
C[C@]12c3[nH]c4ccc(Cl)cc4c3CCN1C(=O)[C@@H](CC(=O)NCCN1CCOCC1)C[C@@H]2C(=O)N1CCOCC1	13.9%	2.3%	nt	147.2%	nt	nt
C=CCn1c(=O)n(C2OC(CO)C(O)C2O)c2nc(N)[nH]c(=O)c21 (stereo not drawn)	nt	nt	nt	nt	-7.8%	6.4%
Cc1ccc(-c2nnn(CC(=O)N(c3ccccc3)C(C(=O)NC3CCCC3)c3ccncc3)n2)o1 (stereo not drawn)	17.7%	-10.3%	-4.6%	-5.5%	-15.7%	12.3%
CCOC(=O)c1c(C(=O)OCC)c(C)n(CCc2ccc(OC)c(OC)c2)c1C	-18.5%	-24.8%	-8.5%	101.9%	9.28µM*	?
CC1C(C#N)=C(N)OC2=C1C(=O)CC(C)(C)C2 (stereo not drawn)	-3.6%	-0.9%	-2.8%	-2.4%	13.1µM*	nt
SMILES	AMA1-RON2 inh	HCV inh	AmpC detergent	AmpC no deterg	Pf growth 96h	Pf growth 48h
COc1ccc(CNC(=O)C2CCC(CNS(=O)(=O)c3ccccc3)CC2)cc1 (stereo not drawn)	-5.3%	?	?	-11.8%	0.0%	3.7µM*
COC(=O)C1=C(C)N(Cc2ccccc2)C(=NCc2cccc(Cl)c2)N[C@H]1c1cccc(F)c1	-17.6%	?	-15.0%	67.3%	?	8.28µM*
CCn1c2ccccc2c2nnc(N3CCN(c4cccc(Cl)c4)CC3)nc21	nt	nt	23.0%	nt	nt	nt
COc1ccc(-c2c(C(C)=O)c(C)nc3sc4c(c23)NC(c2ccccc2)NC4=O)cc1 (stereo not drawn)	23.8%	-11.5%	1.2%	-16.5%	?	-4.7%
C=CCN(c1ccccc1OC)S(=O)(=O)c1cccc(C(=O)OCC(=O)c2c[nH]c3ccccc23)c1	-28.4%	?	-13.7%	-28.6%	4.65µM*	?
CCO/C=C/C(=O)N(C)CCC#N	12.3%	16.8%	?	-3.9%	11.7µM*	13.2%
CCOC(=O)c1c(CN2CCN(C)CC2)n(-c2ccccc2)c2cc(Br)c(O)cc12	-0.9%	14.1µM*	0.3%	22.3%	?	?
COc1ccc(-n2c(=O)c3c(C)c(C)sc3n(CC(=O)NCc3ccc(C)cc3)c2=O)c(OC)c1	nt	nt	20.3%	nt	nt	nt
CC(NS(=O)(=O)c1ccccc1)C(c1cccs1)N1CCN(c2ccccc2)CC1 (stereo not drawn)	-3.4%	-21.0%	-4.0%	-26.0%	8.28µM*	?
COc1ccccc1N1CCN(c2nc3c(S(=O)(=O)c4ccc(C)c(C)c4)nnn3c3ccc(Cl)cc23)CC1	nt	nt	-7.6%	nt	nt	nt
CCOC(=O)c1ccc(NC(=S)NCCc2ccc(OC)c(OC)c2)cc1	-3.5%	-32.0%	-6.8%	-16.1%	10.4µM*	?
CCc1cccc(C)c1NC(=O)c1cc(CN2CCCC2)on1	nt	nt	5.7%	nt	nt	nt
O=C(CN(c1ccccc1)S(=O)(=O)c1ccc(F)cc1)NC1CCCCCC1	-6.6%	6.7%	2.2%	-8.2%	2.33µM*	4.5%
CCC(C)Sc1ccc(-c2nc3ccccn3c2NCc2ccccc2)cc1OC (stereo not drawn)	11.7%	?	nt	0.8%	nt	nt
CCOc1cc2[nH]c(=S)n(CCCN(CC)CC)c(=O)c2cc1OCC	2.2%	-26.4%	0.4%	1.4%	59.1%	?
Cc1cc(C)n2c(Nc3ccc4c(c3)OCCO4)c(-c3ccc(C)o3)nc2n1	-21.4%	-10.7%	-13.7%	1.8%	5.86µM*	nt
CC(=O)Nc1cccc(NC(=O)c2cc(-c3cccnc3)nc3ccc(Cl)cc23)c1	5.0%	?	1.7%	87.1%	15.0%	?
CCN1CCN(Cc2nc3ccc([N+](=O)[O-])cc3c(=O)n2-c2ccccc2F)CC1	11.3%	5.3%	-5.0%	0.0%	27.8%	-14.9%
O=C1/C(=C/c2ccncc2)SC(=S)N1Nc1ccccc1	23.6%	10.3%	6.7%	-31.7%	9.28µM*	8.28µM*
